These results are taken from PubChem BioAssay (Tox21).

“And” between values parts separate entries of the source, which are not always exact repeats. Identical values can stand only once. Inconclusive results are not listed. Where a structure was tested more than once in an assay, its records may differ in their call. The source made the active and inactive calls. Unless noted, calls come from the whole dose curve; as a rule, active = well fitted curve in the direction sought with a large enough effect in the repeat runs; inconclusive = weak or mixed curves; inactive = no such curve, though single readings can be large; an effect the other way counts as inactive or inconclusive.

Test [1] is described as follows: qHTS assay to identify small molecule agonists of H2AX - cell viability counter screen (AID 1224847; calls by dose curve; note: nearly all actives have a fitted effect of over 30% in size; note: potency is the fitted concentration of half-maximal effect). In short, it runs like this: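 Compounds tested at 15 concentrations were incubated 3 hr at 37C with wild-type CHO-K1 cells; cellular ATP-based luminescence (CellTiter-Glo) indicated viability.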
Background: In qHTS, concentration-response curves come from the screen itself.

Test [2] is described as follows: qHTS RealTime-Glo MT Cell Viability Assay in HepG2 cells - 24 hour (AID 1224867). Note: nearly all actives have a fitted effect of over 50% in size. In short, it runs like this:
(§1)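 Real-time, nonlytic viability: 600 HepG2 cells/well mixed with NanoLuc enzyme plus prosubstrate; 5 h settle, compound (DMSO) added by pintool; luminescence monitored over 40 h at 37 C.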

A short description of test [3]: qHTS RealTime-Glo MT Cell Viability Assay in HEK293 cells - 32 hour (AID 1224868). Note: nearly all actives have a fitted effect of over 50% in size. Note: potency is the fitted concentration of half-maximal effect. A digest of the protocol:
(§2)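 Cells + reagent dispensed (600 cells/well, HEK293) → 5 h at 37 C/5% CO2 → 23 nL compound in DMSO pinned → 40 h at 37 C → luminescence read at 0, 8, 16, 24, 32, 40 h.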

Test [4] can be described thus: A CellTox Green Cytotoxicity Assay to monitor cytotoxicity in HEK293 cells - 0 hour (AID 1224869). Note: nearly all actives have a fitted effect of over 50% in size. In short, it runs like this:
(§3)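 Cytotoxicity was tracked continuously in HEK293 cells by a DNA-binding dye excluded from viable cells. Compounds were transferred in DMSO 5 h after seeding; fluorescence was recorded at intervals up to 40 h.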

Test [5] in a line: qHTS RealTime-Glo MT Cell Viability Assay in HepG2 cells - 40 hour (AID 1224870). Note: nearly all actives have a fitted effect of over 50% in size. Note: potency is the fitted concentration of half-maximal effect. In short, it runs like this: (§4)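 Real-time viability: cells seeded at 600 per well together with NanoLuc and cell-permeant prosubstrate, compounds added after 5 h incubation. Luminescence tracked at 0, 8, 16, 24, 32 and 40 h of exposure.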
Test [6] can be described thus: A CellTox Green Cytotoxicity Assay to monitor cytotoxicity in HEK293 cells - 40 hour (AID 1224871). Note: nearly all actives have a fitted effect of over 45% in size. Note: potency is the fitted concentration of half-maximal effect. In short, it runs like this:
as §3

Test [7] can be described thus: qHTS RealTime-Glo MT Cell Viability Assay in HEK293 cells - 16 hour (AID 1224872). Note: nearly all actives have a fitted effect of over 50% in size. Note: potency is the fitted concentration of half-maximal effect. In short, it runs like this: as §2
Test [8] can be described thus: qHTS RealTime-Glo MT Cell Viability Assay in HepG2 cells - 8 hour (AID 1224873). Note: nearly all actives have a fitted effect of over 55% in size. A digest of the protocol:
as §4

Test [9] is described as follows: qHTS RealTime-Glo MT Cell Viability Assay in HEK293 cells - 40 hour (AID 1224874). Note: nearly all actives have a fitted effect of over 50% in size. Note: potency is the fitted concentration of half-maximal effect. Conditions: RealTime-Glo luminescence; max response: stronger effect = lower value. A digest of the protocol: (§5)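 Nonlytic bioluminescent viability monitoring. HEK293 at 600 cells/well with reagent; 5 h settle; compound transfer by pintool; plates held at 37 C and read at set time points.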
A short description of test [10]: A CellTox Green Cytotoxicity Assay to monitor cytotoxicity in HEK293 cells - 24 hour (AID 1224875). Note: nearly all actives have a fitted effect of over 45% in size. In short, it runs like this: as §3
The nature of test [11]: A CellTox Green Cytotoxicity Assay to monitor cytotoxicity in HepG2 cells - 16 hour (AID 1224876). Note: nearly all actives have a fitted effect of over 45% in size. A digest of the protocol:
(§6)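 Real-time, homogeneous cytotoxicity readout: dead-cell DNA staining by CellTox Green in HepG2 monolayers, fluorescence measured at timed intervals up to 40 h of continuous compound exposure.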

A short description of test [12]: qHTS RealTime-Glo MT Cell Viability Assay in HepG2 cells - 32 hour (AID 1224877). Note: nearly all actives have a fitted effect of over 55% in size. Note: potency is the fitted concentration of half-maximal effect. A digest of the protocol:
as §1

The nature of test [13]: A CellTox Green Cytotoxicity Assay to monitor cytotoxicity in HepG2 cells - 24 hour (AID 1224878). Note: nearly all actives have a fitted effect of over 45% in size. A digest of the protocol: as §6
Test [14] can be described thus: A CellTox Green Cytotoxicity Assay to monitor cytotoxicity in HepG2 cells - 40 hour (AID 1224879). Note: nearly all actives have a fitted effect of over 40% in size. Note: potency is the fitted concentration of half-maximal effect. In short, it runs like this:
as §6

Test [15] can be described thus: qHTS RealTime-Glo MT Cell Viability Assay in HEK293 cells - 0 hour (AID 1224880). In short, it runs like this: as §5
The nature of test [16]: A CellTox Green Cytotoxicity Assay to monitor cytotoxicity in HEK293 cells - 32 hour (AID 1224881). Note: nearly all actives have a fitted effect of over 40% in size. In short, it runs like this:
as §3

Test [17] is described as follows: A CellTox Green Cytotoxicity Assay to monitor cytotoxicity in HepG2 cells - 0 hour (AID 1224882). Note: nearly all actives have a fitted effect of over 35% in size. A digest of the protocol:
as §6

The nature of test [18]: A CellTox Green Cytotoxicity Assay to monitor cytotoxicity in HepG2 cells - 32 hour (AID 1224883). Note: nearly all actives have a fitted effect of over 50% in size. In short, it runs like this:
as §6

A short description of test [19]: qHTS assay to identify small molecule antagonists of the estrogen related receptor (ERR) signaling pathway from Tox21 library (AID 1224848). Note: nearly all actives have a fitted effect of over 50% in size. Note: potency is the fitted concentration of half-maximal effect. A digest of the protocol: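 Antagonist-mode screen of the Tox21 10K library in an NTP-provided ERR reporter cell line; 18 h compound exposure at 37 C, luminescence measured with ONE-Glo.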
Test [20] is described as follows: qHTS assay to identify small molecule agonists of the estrogen related receptor (ERR) signaling pathway from Tox21 library (AID 1224849; calls by dose curve; note: nearly all actives have a fitted effect of over 15% in size). Conditions: ERR reporter cell line, ONE-Glo luciferase, 18 h. A digest of the protocol: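 Agonist signal is luciferase luminescence from an ERR reporter cell line treated 18 h at 37 C with DMSO-dissolved compounds, read 30 min after ONE-Glo addition at room temperature.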
% is set by controls: 0 for no effect and ±100 for the full control effect.

As for `C1CCC(NC2CCCCC2)CC1`, the Potency entry in test [1], in [2], in test [3], in [4], in test [5] and in test [6] was “inactive” in each case. The Potency result in [7], in test [8], in test [10], in test [11], in test [12] and in [13] was “inactive” in each case. The Potency result in test [14], in [16], in test [17] and in test [18] was “inactive” each time. Also, the max response in [9] is 3.03% (inactive) and 3.3% (inactive) and 2.02% (inactive). Also, in [15], the call was inactive.

As to `C[N+](C)(C)Cc1ccccc1`, the Potency entry in test [1], in [2], in [3], in test [4], in test [5] and in [6] was “inactive” each time. Moreover, the Potency entry in test [7], in test [8], in test [10], in test [11], in test [12] and in test [13] was “inactive” each time. Besides, the Potency entry in test [14], in test [16], in test [17] and in [18] was “inactive” in each case. Besides, the max response in [9] was 3.99% (inactive) and 18.8% (inactive) and -0.0813% (inactive). Further, in [15], the call was inactive.

For the molecule `CCOP(=S)(OCC)Oc1ccc2c(C)c(Cl)c(=O)oc2c1`, the Potency entry in test [1], in test [19], in test [2], in test [4], in test [5] and in [6] was “inactive” throughout. The Potency result in [8], in test [10], in [11], in test [12], in [13] and in [14] was “inactive” in each case. Besides, the Potency entry in [16], in [17] and in test [18] was “inactive” in each case. The activity change, positive = activation in [20] (at 42.5 µM (top of the series)) was 25.6% (active); in test [20] (at 92.4 µM (top of the series)), -10.9% (inactive) and -28.3% (inactive). Further, the Potency in test [3] was 12.4 µM (active) and 43.6 µM (active) and inactive; in test [7] it was 14 µM (active) and 43.6 µM (active) and inactive; in [9] it was 12.4 µM (active) and 43.6 µM (active). For the same molecule, the max response in test [9] is -24.9% (inactive). The call in [15] was inactive.

In the case of `N#CS`, the Potency entry in test [1], in [2], in test [3], in test [4], in test [5] and in test [6] was “inactive” each time. The Potency entry in test [7], in test [8], in test [10], in test [11], in test [12] and in test [13] was “inactive” throughout. Further, the Potency entry in test [14], in test [16], in [17] and in test [18] was “inactive” each time. For the same molecule, the max response in test [9] is 6.52% (inactive) [middle of 4 runs]. The call in test [15] was inactive.

Turning to `COc1ccccc1N`, the Potency entry in [1], in test [19], in test [3], in [4], in test [5] and in [6] was “inactive” throughout. The Potency entry in [7], in test [8], in [10], in test [11], in test [12] and in test [13] was “inactive” throughout. Besides, the Potency result in test [14], in [16], in [17] and in test [18] was “inactive” in each case. Further, the activity change, positive = activation in test [20] (at 92.4 µM (top of the series)) was 8.48% (inactive) and 0.539% (inactive) and 1.9% (inactive). In addition, the max response in test [9] was 3.5% (inactive) [middle of 4 runs]. In [15], the outcome was inactive.

As to `C[C@]12CCC(=O)C=C1CC[C@@H]1[C@@H]2CC[C@]2(C)C(=O)CC[C@@H]12`, the Potency result in test [1], in test [4], in [5], in test [8], in test [10] and in test [11] was “inactive” throughout. For the same molecule, the Potency entry in test [12], in test [13], in test [16], in test [17] and in test [18] was “inactive” in each case. Further, the Potency in test [19] was 42.5 µM (active) and 54.5 µM (active); in [3] it was 27.1 µM (active) and inactive; in test [6] it was 48.2 µM (active) and inactive; in test [7], 24.1 µM (active) and inactive; in test [9], 24.1 µM (active) and 24.5 µM (active); in test [14] it was “inactive and 49 µM (active)”. Also, the activity change, positive = activation in test [20] (at 42.5 µM (top of the series)) was -23.4% (inactive); in test [20] (at 92.4 µM (top of the series)), -46.4% (inactive) and -41% (inactive). In addition, in [9], the max response is -20.4% (inactive). For the same molecule, the molecule was classed as inactive in [15].

As to `CC(Cl)(Cl)C(=O)O`, the Potency result in test [1], in test [2], in [3], in test [4], in test [5] and in test [6] was “inactive” in each case. The Potency entry in test [7], in test [8], in [10], in [11], in test [12] and in test [13] was “inactive” each time. Further, the Potency entry in test [14], in [16], in test [17] and in test [18] was “inactive” throughout. Also, the max response in test [9] is 2.34% (inactive) and 8.45% (inactive) and 2.19% (inactive). Also, in test [15], the molecule was classed as inactive.

Take `CCCC[N+]1(C)CCCC1`: the Potency entry in [1], in test [2], in test [3], in [4], in test [6] and in test [7] was “inactive” throughout. For the same molecule, the Potency result in test [8], in test [10], in [11], in test [12], in [13] and in test [14] was “inactive” in each case. Further, the Potency entry in [16], in [17] and in [18] was “inactive” throughout. Moreover, the Potency result in test [5] was “inactive and 43.9 µM (active)”. Moreover, in test [9], the max response is 0.73% (inactive) [middle of 7 runs]. The molecule was classed as inactive in [15].

As to `CC[n+]1ccccc1`, the Potency entry in test [1] is “inactive and 1.26 µM (active)”; in [3], “inactive and 38.6 µM (active)”; in test [5], “inactive and 34.8 µM (active)”; in test [9], 21.7 µM (active); in test [12], “inactive and 49.1 µM (active)”. Moreover, the Potency result in test [2], in test [4], in test [6], in test [7], in test [8] and in test [10] was “inactive” throughout. Further, the Potency entry in test [11], in [13], in test [14], in test [16], in test [17] and in test [18] was “inactive” in each case. Moreover, in test [9], the max response was 9.29% (inactive) [middle of 4 runs]. Also, the molecule was called inactive in test [15].

As to `CC[N+](CC)(CC)CC`, the Potency result in test [1], in test [2], in [3], in test [4], in test [5] and in [6] was “inactive” throughout. For the same molecule, the Potency result in [7], in [8], in [10], in test [11], in [12] and in test [13] was “inactive” in each case. The Potency entry in test [14], in test [16], in [17] and in test [18] was “inactive” throughout. Further, in test [9], the max response was 2.86% (inactive) and 1.18% (inactive) and -0.431% (inactive). The outcome in [15] was inactive.
